Results as given in PubChem BioAssay AID504427 (National Center for Advancing Translational Sciences (NCATS), 2011).
The list shows a part of the results. Active and inactive are the calls of the source.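 Rule for the calls: active = compound that inhibits Clk2 kinase in the dose series, with an IC50 potency reported; inactive = no inhibition seen.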

Target: Dual specificity protein kinase CLK2 (Homo sapiens) (UniProt P49760)
Experiment: Kinase Inhibition Study on Inhibitors of CDC-like Kinase 2 (Reaction Biology data)
Settings: Reaction Biology kinase assay, 10 uM ATP
Source text: NIH Molecular Libraries Probe Production Centers Network [MLPCN] NIH Chemical Genomics Center [NCGC] MLPCN Grant: 1R03MH084827-01 Assay Submitter (PI): Tom Misteli NCGC Assay Overview: Alternative splicing of pre-mRNAs plays a major role in the regulation of eukaryotic gene expression. Alternative splicing is now thought to be one of the primary reasons for the complexity of higher organisms leading to an average of three protein isoforms per gene. Aberrant splicing can lead to a number of diseases and is known to play a role in rare genetic diseases such as progeria syndrome. Hutchinson-Gilford Progeria Syndrome (HGPS) is a pediatric premature aging disease caused by a spontaneous mutation in the lamin A/C (LMNA) gene due to a single point mutation in the lamin A gene effecting 1 in 4 million people. To identify both specific splicing modulators of the lamin A gene as well as general splicing modulators, a cell-based HTS assay was developed using a minigene reporter system (AIDs, 1459 & 1487). […] This AID summarizes the characterization of lead compounds in Clk2.
All kinase reactions were performed using 10 uM ATP in the assay. 100% activity was taken from kinase reactions with DMSO alone (the vehicle used for compound stock solutions).

Dual specificity protein kinase CLK2 (Homo sapiens), sequence (P49760 whole entry, looked up): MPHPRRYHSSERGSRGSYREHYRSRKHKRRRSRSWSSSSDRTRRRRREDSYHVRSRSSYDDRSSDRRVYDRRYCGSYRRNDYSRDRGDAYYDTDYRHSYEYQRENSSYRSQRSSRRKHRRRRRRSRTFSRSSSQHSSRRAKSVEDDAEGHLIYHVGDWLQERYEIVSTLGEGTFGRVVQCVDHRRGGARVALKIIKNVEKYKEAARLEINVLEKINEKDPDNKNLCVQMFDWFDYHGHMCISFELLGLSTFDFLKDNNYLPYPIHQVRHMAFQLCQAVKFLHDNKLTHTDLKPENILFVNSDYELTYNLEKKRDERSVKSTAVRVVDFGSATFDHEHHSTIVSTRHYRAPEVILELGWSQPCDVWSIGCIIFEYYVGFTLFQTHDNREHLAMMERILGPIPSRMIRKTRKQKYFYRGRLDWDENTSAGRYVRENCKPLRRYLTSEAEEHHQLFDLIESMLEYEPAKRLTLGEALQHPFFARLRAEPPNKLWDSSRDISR

Row | Structure (SMILES) | Potency
1 | CN(Cc1cncn1C)c1ncnc2ccc(-c3ccc4c(c3)OCO4)cc12 | 15 µM (active)
2 | c1coc(CCNc2ncnc3ccc(-c4ccc5c(c4)OCO5)cc23)c1 | 0.801 µM (active)
3 | c1nc(N2CCOCC2)c2cc(-c3ccc4c(c3)OCO4)ccc2n1 | 1.67 µM (active)
4 | CC(Nc1ncnc2ccc(-c3ccc4c(c3)OCO4)cc12)c1ccco1 (centres undefined) | 8.37 µM (active)
